High-throughput results: PubChem BioAssay, National Center for Advancing Translational Sciences (NCATS)
Only some compounds are listed: those with a hit (about 9.9% of all), similar ones and a draw of the others.
Tau FP inhib – qHTS for Inhibitors of Tau Fibril Formation, Fluorescence Polarization | Microtubule-associated protein tau (Homo sapiens), P10636 | K18 P301L tau heparin fibrillization, Alexa594 FP, 6 h | Potency, µM (titrated, usually from 57.7 µM), inactives show at the top dose activity, negative = inhibition, hits mostly inhibitors | 0.39% of 280,000 active | AID 1468, 2008; active = well fitted curve in the direction sought with a large enough effect; inconclusive = small, poorly fitted or top-dose-only effect, or another doubt; inactive = no such curve, though single readings can be large; an effect the other way counts as inactive or inconclusive; note: nearly all actives have a fitted effect of over 55% in size
Target sequence (P10636 561-689 P618L limits assumed): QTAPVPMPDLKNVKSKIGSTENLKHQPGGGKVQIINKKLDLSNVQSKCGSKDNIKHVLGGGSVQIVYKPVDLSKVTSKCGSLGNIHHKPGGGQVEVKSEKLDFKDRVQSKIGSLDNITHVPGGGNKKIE
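Recombinant K18 P301L […], labeled with Alexa 594 at 0.24 uM over 15 uM unlabeled; heparin inducer 20 uM final; 37 C, 6 hr; FP endpoint.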
Tau fluor counter – Counterscreen qHTS for Inhibitors of Tau Fibril Formation, Fluorescence Polarization. 0.93% of 280,000 active. tau K18 P301L Alexa594 fluorescence, heparin fibrillization. Potency, µM (series often up to 57.7 µM), for the others: at the top dose activity change, negative = decrease; active = well fitted curve in the direction sought with a large enough effect; inconclusive = small, poorly fitted or top-dose-only effect, or another doubt; inactive = no such curve, though single readings can be large; an effect the other way counts as inactive or inconclusive; note: nearly all actives have a fitted effect of over 55% in size
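Human K18 P301L tau (15 uM unlabeled plus 0.24 uM Alexa 594-labeled, final) in 100 mM sodium acetate pH 7 was mixed with compound and 20 uM heparin and incubated 6 hr at 37 C.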
HPGD inh – qHTS Assay for Inhibitors of HPGD (15-Hydroxyprostaglandin Dehydrogenase) | purified HPGD, NADH fluorescence kinetic, PGE2 substrate | Potency, µM, for the others: top-dose activity change, negative = inhibition, most hits filed as inhibitors | 15-hydroxyprostaglandin dehydrogenase [NAD(+)] (Homo sapiens), P15428 | 4.3% of 150,000 active
Target sequence (P15428 whole entry, looked up): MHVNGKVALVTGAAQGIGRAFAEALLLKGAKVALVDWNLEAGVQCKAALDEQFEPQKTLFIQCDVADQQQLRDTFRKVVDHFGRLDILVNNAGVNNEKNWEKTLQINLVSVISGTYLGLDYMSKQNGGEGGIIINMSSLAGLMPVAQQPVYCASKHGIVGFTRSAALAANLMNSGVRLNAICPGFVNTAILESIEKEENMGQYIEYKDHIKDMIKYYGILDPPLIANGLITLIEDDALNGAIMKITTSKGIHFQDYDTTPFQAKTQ
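20 nM HPGD preincubated 15 min at room temperature with compound in 50 mM Tris-HCl pH 8, 0.01% Tween 20. Started with 1 mM NAD+ and 30 uM prostaglandin E2; NADH fluorescence (360/450 nm) read 5 times over 30-s intervals, last minus first.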
Tau ThT inhib – qHTS for Inhibitors of Tau Fibril Formation, Thioflavin T Binding | AID 1460, 2008 | 2.1% of 270,000 active | recombinant tau K18 P301L (four-repeat tau fragment), heparin-induced fibrillization, ThT fluorescence | Microtubule-associated protein tau (Homo sapiens), P10636 | Potency, µM (series often up to 57.4 µM), without a hit: at the highest dose activity, negative = inhibition, hits mostly inhibitors; active = well fitted curve in the direction sought with a large enough effect; inconclusive = small, poorly fitted or top-dose-only effect, or another doubt; inactive = no such curve, though single readings can be large; an effect the other way counts as inactive or inconclusive; note: nearly all actives have a fitted effect of over 55% in size
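Recombinant human tau K18 fragment […] carrying P301L, 15 uM unlabeled plus 0.24 uM Alexa 594-labeled, was fibrillized with 20 uM heparin in 100 mM sodium acetate pH 7 for 6 hr at 37 C; 30 uM ThT fluorescence read after 1 hr.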
ALDH1A1 inh – qHTS Assay for Inhibitors of Aldehyde Dehydrogenase 1 (ALDH1A1); Potency, µM (doses to about 75.3 µM), for inactives: at the highest dose activity, negative = inhibition, usual class: inhibitors; Purified ALDH1A1, NADH fluorescence, propionaldehyde substrate; Aldehyde dehydrogenase 1A1 (Homo sapiens), P00352; 7.3% of 220,000 active;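 note: plate controls were no enzyme wells and a reference inhibitor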
KDM4E inh – qHTS Assay for Inhibitors of Human Jumonji Domain Containing 2E (JMJD2E) | Potency, µM (top dose mostly 57.1 µM), for the others: at the highest dose activity change, negative = inhibition, usual class: inhibitors | 1.6% of 230,000 active | JMJD2E catalytic domain, FDH-coupled NADH fluorescence (FDH is formaldehyde dehydrogenase) | AID 2147, 2009 | Lysine-specific demethylase 4E (Homo sapiens), B2RXH2;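 note: 0% = wells with enzyme and -100% = buffer wells without enzyme; nearly all actives have a fitted effect of over 50% in size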
* hit, by the source's call; [ ] = remark or other dose. Unless noted, calls come from the whole dose curve; as a rule, active = well fitted inhibition curve with a large enough effect (not every such curve was filed as active); inconclusive = small, poorly fitted or top-dose-only effect, or another doubt; inactive = no such curve, though single readings can be large or run the other way. Unless noted, % is set by controls: 0 for no effect and ±100 for the full control effect; potency is the fitted concentration of half-maximal effect.

What do the screens show for `CCN(CC)S(=O)(=O)c1ccc(N2CCOCC2)c(NC(=O)Cc2ccccc2)c1`?
Tau FP inhib: 7.6%; Tau fluor counter: -12.3%; HPGD inh: -9.4%; Tau ThT inhib: -12.0%; ALDH1A1 inh: 12.6µM*; KDM4E inh: -3.0%

How did CC1=NN(c2ccccc2)C(=O)/C1=C/c1c(O)n(-c2ccc(F)cc2)[nH]c1=O do in these assays?
Tau FP inhib: 12.4%; Tau fluor counter: 12.6µM*[quencher]; HPGD inh: -24.9%; Tau ThT inhib: 4.47µM*; ALDH1A1 inh: 20µM*; KDM4E inh: -2.8%

Results for CCOC(=O)N1CCN(C(=O)COc2cccc3c2CCN(Cc2ccccc2C)C3=O)CC1 ?
Tau FP inhib: 8.4%; Tau fluor counter: 6.5%; HPGD inh: 0.8%; Tau ThT inhib: -8.3%; ALDH1A1 inh: 25.1µM*; KDM4E inh: 7.3%

What do the screens show for `CC(C)(C)Nc1c(-c2ccc(O)cc2)nc2ccc(Cl)cn12`?
Tau FP inhib: -9.7%; Tau fluor counter: -9.5%; Tau ThT inhib: inconclusive; ALDH1A1 inh: inconclusive; KDM4E inh: -1.6%

What do the screens show for `CCc1c(O)nc(SCC(=O)Nc2ccc(C)cc2)n(C2CCCCC2)c1=O`?
Tau FP inhib: 2.8%; Tau fluor counter: -12.2%; HPGD inh: -11.9%; Tau ThT inhib: -11.6%; ALDH1A1 inh: 20µM*; KDM4E inh: 3.4%

How did COCCn1cnc2c(c1=O)c1nc3ccccc3nc1n2/N=C/c1ccc(OC)c(OC)c1 do in these assays?
Tau FP inhib: -12.4%; Tau fluor counter: -10.8%; Tau ThT inhib: inconclusive; ALDH1A1 inh: -0.2%; KDM4E inh: 12.2%

Results for CCCC(=O)OCCNc1cc(Sc2nccn2C)c2nonc2c1[N+](=O)[O-] ?
Tau FP inhib: inconclusive; Tau fluor counter: inconclusive; HPGD inh: 28.2µM*; Tau ThT inhib: 7.08µM*; ALDH1A1 inh: inconclusive; KDM4E inh: -1.4%

How did O[C@@H](c1cc([C@@]23C[C@H]4CC[C@@H]2C[C@H](C4)C3)nc2c(Cl)cc(Cl)cc12)C1CCCCN1 (some centres undefined) do in these assays?
HPGD inh: -4.6%; ALDH1A1 inh: 2.4%[13.5 µM]

What do the screens show for `Fc1ccc(CSc2nnc(-c3cccs3)o2)cc1`?
Tau FP inhib: 2.8%; Tau fluor counter: 6.8%; HPGD inh: 15.8µM*; Tau ThT inhib: 10.4%; ALDH1A1 inh: -13.9%; KDM4E inh: 5.3%

What do the screens show for `CN(Cc1ccccc1)Cc1nc2c(c(=O)n(C)c(=O)n2C)n1Cc1ccc(Cl)cc1`?
Tau FP inhib: 8.9%; Tau fluor counter: 5.6%; HPGD inh: -5.5%; Tau ThT inhib: -13.7%; ALDH1A1 inh: inconclusive; KDM4E inh: -2.1%

How did O=C(NC1CC1)c1nc2c(nnn2Cc2ccccc2Cl)c(=O)[nH]1 do in these assays?
Tau FP inhib: 1.6%; Tau fluor counter: -0.6%; HPGD inh: 15.8µM*; Tau ThT inhib: -8.1%; ALDH1A1 inh: -0.8%; KDM4E inh: 8.3%

What do the screens show for `CCCC1=C/C(=C/c2ccc(-c3ccccc3OC)o2)C(=O)O1`?
Tau FP inhib: -12.0%; Tau fluor counter: inconclusive; HPGD inh: inconclusive; Tau ThT inhib: 12.6µM*; ALDH1A1 inh: inconclusive; KDM4E inh: inconclusive

What do the screens show for `O=C(N/N=C/C=C/c1ccc([N+](=O)[O-])cc1)C1COc2ccccc2O1` (centres undefined)?
Tau FP inhib: 5.0%; Tau fluor counter: 15.8µM*[quencher]; HPGD inh: -24.9%; Tau ThT inhib: 4.47µM*; ALDH1A1 inh: 25.1µM*; KDM4E inh: -1.4%

Results for O=C1NC2(CCCCC2)Oc2ccccc21 ?
Tau FP inhib: -2.3%; Tau fluor counter: 2.2%; HPGD inh: -11.8%; Tau ThT inhib: -4.0%; ALDH1A1 inh: 15.8µM*; KDM4E inh: -2.0%

How did CSc1ccc(/C=N/N2CCN(Cc3ccccc3)CC2)cc1 do in these assays?
Tau FP inhib: 11.8%; Tau fluor counter: inconclusive; Tau ThT inhib: inconclusive; ALDH1A1 inh: -8.2%; KDM4E inh: 11.2µM*
